High-throughput results (PubChem BioAssay)
An excerpt weighted towards active compounds, which were near 10% of everything screened.
GLS inh: glutaminase GLS (human) inhibition; Potency, µM (top dose mostly 45.5 µM), for the others: top-dose activity change, negative = inhibition, hits mostly inhibitors; O94925; GLS enzymatic activity, qHTS titration; actives 0.21% (n = 410,000); also: % is scaled to controls: 0 for no effect and ±100 for the full control effect
Target sequence (O94925 whole entry, looked up): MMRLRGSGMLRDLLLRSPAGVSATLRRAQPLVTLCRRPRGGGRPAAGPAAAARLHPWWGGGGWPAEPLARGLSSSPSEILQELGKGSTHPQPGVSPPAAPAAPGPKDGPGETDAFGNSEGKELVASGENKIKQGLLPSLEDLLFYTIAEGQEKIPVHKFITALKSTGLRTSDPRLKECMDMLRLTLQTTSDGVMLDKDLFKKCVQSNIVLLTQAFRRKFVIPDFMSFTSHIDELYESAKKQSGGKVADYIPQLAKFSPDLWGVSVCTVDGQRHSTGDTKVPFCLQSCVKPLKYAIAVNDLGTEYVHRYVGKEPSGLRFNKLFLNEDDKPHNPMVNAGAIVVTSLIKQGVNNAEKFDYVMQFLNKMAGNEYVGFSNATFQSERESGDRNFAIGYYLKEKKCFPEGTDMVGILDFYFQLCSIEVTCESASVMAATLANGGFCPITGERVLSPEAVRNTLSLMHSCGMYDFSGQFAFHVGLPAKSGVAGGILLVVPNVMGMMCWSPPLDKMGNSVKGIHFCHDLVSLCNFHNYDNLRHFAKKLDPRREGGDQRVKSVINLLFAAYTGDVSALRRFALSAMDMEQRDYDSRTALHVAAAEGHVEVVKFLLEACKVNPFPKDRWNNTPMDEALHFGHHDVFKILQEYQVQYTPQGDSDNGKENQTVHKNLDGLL
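Enzyme dispensed in phosphate buffer (45 mM, pH 8.2, 0.02% Tween-20), compounds pinned in, then 1 mM L-glutamine solution and the glutamate oxidase–HRP–Amplex Red mix added; fluorescence read immediately and again after 30 min at room temperature.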
BAZ2B block: inhibitors of human BAZ2B bromodomain; AlphaScreen BAZ2B-H3K14Ac peptide displacement; Potency, µM (series often up to 114 µM), inactives show top-dose activity change, negative = inhibition, most hits filed as inhibitors; actives 4.4% (n = 360,000); AID 504333; also: % is scaled to controls: 0 for no effect and ±100 for the full control effect; nearly all actives have a fitted effect of over 60% in size
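Inhibition is scored as reduced AlphaScreen emission. The BAZ2B/b-H3(5-23)K14Ac complex (50 nM each) in PBS pH 7.4, 0.01% Tween-20 meets compound (up to 110 uM) for 30 min at RT before bead addition.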
HP1b binding inh: HP1-beta chromodomain-methylated histone interaction inhibition; P83916; AlphaScreen HP1-beta / biotin-H3K9me3 peptide binding; Potency, µM (series often up to 114 µM), without a hit: at the top dose activity change, negative = inhibition, usual class: inhibitors; actives 0.56% (n = 390,000); also: nearly all actives have a fitted effect of over 70% in size
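AlphaScreen: HP1-beta (50 nM) preformed 30 min with biotin-H3(1-18)K9me3 peptide (50 nM) in PBS pH 7.4, 0.01% Tween-20. Compound added for 30 min at RT, then streptavidin donor/nickel chelate acceptor beads (10 ug/mL) for 30 min.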
G9a inh: G9a (human) methyltransferase inhibition | Q96KQ7 | actives 8.8% (n = 350,000) | G9a H3K9 monomethylation, AlphaScreen, 2 h | Potency, µM (top dose mostly 102 µM), inactives show at the highest dose activity, negative = inhibition, hits mostly inhibitors | AID 504332; also: % is scaled to controls: 0 for no effect and ±100 for the full control effect; nearly all actives have a fitted effect of over 75% in size
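Chemiluminescent proximity detection of H3K9 monomethylation, read after 10 min bead incubation in the dark. Reaction: 20 nM G9a, 500 nM biotin-H3K9 peptide, 20 uM SAM cofactor, 2 h, room temperature, following 15 min enzyme-compound preincubation.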
JMJD2A Tudor: blocks the human JMJD2A Tudor domain. O75164. AlphaScreen JMJD2A-Tudor / H3K4me3 peptide binding. AID 504339. Potency, µM (highest dose often 114 µM), for the others: at the top dose activity change, negative = inhibition, hits mostly inhibitors. actives 4.4% (n = 390,000); also: % is scaled to controls: 0 for no effect and ±100 for the full control effect; nearly all actives have a fitted effect of over 50% in size
* marks the source's active call; other numbers are inactive results; ? = inconclusive; nt = not tested or not shown; ! = not confirmed by another sample; [ ] = remark or other dose. Calls follow the shape of the dose curve; as a rule, active = well fitted curve in the direction sought with a large enough effect; inconclusive = small, poorly fitted or top-dose-only effect, or another doubt; inactive = no such curve, though single readings can be large; an effect the other way counts as inactive or inconclusive. Potency is read from the fitted curve at half-maximal effect.

SMILES	GLS inh	BAZ2B block	HP1b binding inh	G9a inh	JMJD2A Tudor
COc1ccc(-c2nc(CS(=O)CC(=O)N3CCCC3)c(C)o2)cc1 (stereo unspecified)	2%	8%	51%	?	-3%
CCCn1nc(C(=O)Oc2ccc3c(C)cc(=O)oc3c2)c2ccccc2c1=O	-4%	-3%	32%	14µM*	-10%
Cc1[nH]c2ccccc2c1CCNS(=O)(=O)c1ccc(S(N)(=O)=O)cc1	-9%	-17%	0%	19%	?
O=C(O)CCN1C(=O)NC2(CCCC2)C1=O	3%	6%	32%	20%[59 µM]	-34%[57.1 µM]
CC(=O)c1ccc(OCC(=O)Nc2cccc(S(=O)(=O)N3CCCC3)c2)cc1	-4%	-2%	22%	20µM*	-16%
CN(C)c1ccc(/C=c2\sc3nc(-c4ccccc4)nn3c2=O)cc1	nt	2%	nt	11%[12.7 µM]	nt
C/C(=N\Nc1nc2ccccc2[nH]1)c1ccc2c(c1)OCCO2	-13%	32µM*	?	?	50µM*
CCOc1ccccc1N1CCN(CC(=O)N(C)CC(=O)Nc2ccccc2CC)CC1	-4%	nt	nt	nt	nt
O=C(CCCN1C(=O)CCC1=O)Nc1ccc2c(c1)OCCO2	-7%	0%	38%	-28%[12.7 µM]	-18%[11.4 µM]
O=C(C[n+]1cccc(C(=O)Nc2ccccc2)c1)c1ccc([N+](=O)[O-])cc1	-3%	?	12%[57 µM]	?	?
CCC(N1CCOC1=O)S(=O)(=O)c1ccc(C)cc1 (stereo unspecified)	-1%	?	48%	?	3%
Cc1c(NC(=O)c2cccnc2Cl)c(=O)n(-c2ccccc2)n1C	1%	2%	32%	81%	-6%
CS/C(=N\S(=O)(=O)c1ccc(N)cc1)NS(=O)(=O)c1cccs1	1%	-2%	14%	?	89µM*
COc1ccccc1/C=N/OCC(=O)NCc1ccc2c(c1)OCO2	5%	1%	14%	-36%	-14%
CC(C)COP(=O)(c1ccc(N(C)C)cc1)C(O)c1ccccn1 (stereo unspecified)	47%	nt	27%	3.5µM*	1.3µM*
O=C(NCc1cccs1)Nc1cc(Cl)ccc1Cl	0%	1%	24%	-19%	-1%
Cn1c(=O)n(Cc2ccccc2Cl)c2ccccc21	-10%	-7%	?	33%	?
COc1ccc(CNC(=O)[C@@H](NC(=O)C2CCN(S(=O)(=O)c3ccc(C)cc3)CC2)C(C)C)cc1OC	-4%	1%	23%[57 µM]	nt	-8%
COc1ccccc1Cn1c(=S)[nH]c2cc(C(=O)NC(C)C)ccc2c1=O	3%	6%	19%	5%	-4%
CC(C)CCN(Cc1ccco1)S(=O)(=O)c1ccc(-c2ccc(=O)[nH]n2)s1	4%	-7%	15%	24%[59 µM]	-18%
CCN1CCc2nc(N)sc2C1	30%	-15%	-20%	13µM*	3%
COc1ccc(/C=N/NC(=O)C(N)=O)c(OC)c1OC	0%	?	13%	13%	-22%
CC(Nc1ccc2c(c1)OCCO2)C(=O)N1c2ccccc2CC1C (stereo unspecified)	0%	40µM*	-13%	?	?
Cc1ccc(-c2cc(-c3ccccc3)c(C#N)c(N)n2)o1	42%	?	?	2.8µM*	?
COc1cccc(N2C(=O)c3cccnc3C2O)c1 (stereo unspecified)	-2%	-24%	11%	-13%	-10%
SMILES	GLS inh	BAZ2B block	HP1b binding inh	G9a inh	JMJD2A Tudor
CCC(CC)C(=O)Nc1cccc(C(=O)NCc2ccco2)c1	-15%	56µM*	16%	?	?
COc1ccc(CCNCC(O)Cn2c3ccccc3c3ccccc32)cc1OC (stereo unspecified)	-4%	?	-6%	?	-35%
C[C@@H](C(=O)NCCc1c[nH]c2ccccc12)[C@@H]1C[C@@]1(C)[C@@H](NC(=O)OCc1ccccc1)c1ccccc1	1%	-35%	4%	45µM*	?
CCc1ccccc1N(CC(=O)N1CCN(c2ccccc2)CC1)S(C)(=O)=O	-1%	nt	-21%	-17%[59 µM]	79µM*
CCn1ccnc1CNC(=O)CC1C(=O)NCCN1Cc1ccccc1F (stereo unspecified)	3%	-10%	26%	20%[12.7 µM]	-3%
Cc1cccc(NC(=O)CN2C(=O)S/C(=C\c3ccc(O)c([N+](=O)[O-])c3)C2=O)c1	0%	?	-24%	35µM*	50µM*
FC(F)(F)c1cc(-c2cccc(Br)c2)nc2ncnn12	1%	20%	61%	26%[59 µM]	-17%
Cc1ccc(Nc2cc(C(=O)NC3CCCC3)c3ccccc3n2)c(C)c1	-3%	nt	12%	-4%[59 µM]	-21%
COc1ccc(S(=O)(=O)Nc2ccccc2C(=O)NC(C)(C)C)cc1OC	3%	-19%	36%	17%	-4%
Cc1ccc(NC(=O)CN(C)S(=O)(=O)c2ccc3c(c2)n(C)c(=O)c(=O)n3C)cc1F	0%	5%	39%	9%[59 µM]	-2%
O=C(Cn1cncn1)N/N=C/c1ccccc1Cl	-10%	-4%	27%	16%[12.7 µM]	-11%
NCc1csc(Nc2nncc3ccccc23)n1	8%	nt	nt	nt	nt
CCn1c(-c2nn(-c3ccc(C)cc3)ccc2=O)n[nH]c1=S	5%	-38%	30%	?	7.9µM*
Cc1ccccc1OC(=O)n1c(=S)oc2cc(Cl)ccc21	11%	12%	-3%	1.1µM*	35µM*
C/C=C/C=N/Nc1nc(C)cc(=O)[nH]1	0%	50µM*	22%	3.5µM*	1.6µM*
O=C(Nc1ccccc1N1CCCC1)C1CCN(S(=O)(=O)c2ccccc2C(F)(F)F)CC1	19%	-31%	20%	35µM*	?
Cn1c(=O)c2c(ncn2CC(=O)N2CCN(S(=O)(=O)c3ccc(F)cc3)CC2)n(C)c1=O	-8%	-1%	46%	22%[59 µM]	4%
Cc1cccnc1NC(=S)NC(=O)/C=C/c1ccccc1	0%	79µM*	14%	?	-26%
CCN1CCC(Nc2ccnc3cc(Cl)ccc23)CC1	13%	-10%	24%	32µM*	-6%
Cc1nc(S/C(=C/c2ccc(OCc3ccc(C(=O)O)cc3)cc2)C(=O)O)n[nH]1	?	?	15%	?	2.8µM*
Cc1ccc(Nc2nc(N)c([N+](=O)[O-])c(N3CCOCC3)n2)cc1C	-13%	-15%	-23%	?	?
O=C1C=C(Nc2ccc(F)cc2)c2ccccc2C1=O	10%	?	-15%	7.9µM*	-26%
